# Screens (PubChem)
# This excerpt belongs to a sample that is enriched for hits.
# FBPA Giardia inh: blocks Giardia fructose-bisphosphate aldolase activity. A8B2U2. purified Giardia FBPA. Potency, µM (top dose mostly 59.6 µM), inactives show at the top dose activity, negative = inhibition, hits mostly inhibitors. 290,000 tested, 0.71% active. AID 2451; note: potency is the fitted concentration of half-maximal effect; % is set by controls: 0 for no effect and ±100 for the full control effect; nearly all actives have a fitted effect of over 55% in size
#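 40 nM FBPA preincubated 10 min at RT with compound (up to 57.5 uM final), then substrate plus GAPDH/TPI/NAD/arsenate coupling and diaphorase/resazurin added. Fluorescence read after 20 min at RT, 525/598 nm.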
# LmPK inhibitor: LmPK (Leishmania mexicana) enzyme inhibition | purified LmPK, Kinase-Glo ATP luminescence, 1 h | Potency, µM (series often up to 57.5 µM), for inactives: top-dose activity change, negative = inhibition, hits mostly inhibitors | 290,000 tested, 0.37% active | Q27686; note: potency is the fitted concentration of half-maximal effect; % is set by controls: 0 for no effect and ±100 for the full control effect
# Target sequence (Q27686 whole entry, looked up): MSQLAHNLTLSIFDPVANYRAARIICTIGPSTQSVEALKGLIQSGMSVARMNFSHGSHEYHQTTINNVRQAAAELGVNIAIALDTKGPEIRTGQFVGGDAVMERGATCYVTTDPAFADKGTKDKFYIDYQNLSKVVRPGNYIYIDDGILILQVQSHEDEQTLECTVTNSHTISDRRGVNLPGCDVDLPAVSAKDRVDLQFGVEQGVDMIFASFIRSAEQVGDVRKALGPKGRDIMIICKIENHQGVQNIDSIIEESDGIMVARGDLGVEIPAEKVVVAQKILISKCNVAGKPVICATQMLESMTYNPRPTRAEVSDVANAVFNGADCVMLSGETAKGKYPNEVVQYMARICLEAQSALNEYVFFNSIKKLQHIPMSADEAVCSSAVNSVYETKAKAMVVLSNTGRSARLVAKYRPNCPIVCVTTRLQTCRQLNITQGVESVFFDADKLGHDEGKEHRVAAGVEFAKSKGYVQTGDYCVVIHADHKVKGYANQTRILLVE
#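 ATP generated from ADP (0.1 mM) and PEP (0.5 mM) by 0.1 nM LmPK over 1 h at room temperature (pH 7.2 imidazole buffer) was detected by coupled luciferase luminescence. Values were normalized to uninhibited and no-enzyme wells.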
# Shiga toxin inh: blocks Shiga toxin action in Vero cells. Vero cells, Shiga toxin protein synthesis inhibition reporter. inhibition, % at 38.7 µM. 290,000 tested, 9.2% active; in the data active = inhibition mostly above about 28%, no sharp cut-off; inactive = mostly below about 43%; note: 0% is about no effect
# TbPYK inhibitor: blocks Trypanosoma brucei pyruvate kinase; 410,000 tested, 0.12% active; TbPYK enzyme, Kinase-Glo Plus ATP luminescence, 45 min; Potency, µM (doses to about 76.8 µM), for the others: at the highest dose activity, negative = inhibition, hits mostly inhibitors; Q57TT1; note: potency is the fitted concentration of half-maximal effect; % is set by controls: 0 for no effect and ±100 for the full control effect; nearly all actives have a fitted effect of over 50% in size
#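 Luminescent Kinase-Glo Plus end-point after 45 min room-temperature reaction of T. brucei pyruvate kinase started with 130 uM ADP (final). Buffer TEA 50 mM pH 7.2 with KCl, MgCl2, BSA, Tween-20; titration-based qHTS with fitted concentration-effect curves.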
# RE007 growth inh: less growth of the S. pombe RE007 Vpr strain; Potency, µM (top dose mostly 92.2 µM), inactives show at the top dose activity change, negative = less growth, hits mostly inhibitors; 360,000 tested, 0.21% active; S. pombe RE007 Vpr strain, BacTiter-Glo ATP luminescence, 24 h; AID 651644; active = well fitted falling curve with a large enough effect; inconclusive = small, poorly fitted or top-dose-only effect; inactive = no such curve, though single readings can be large or run the other way; note: potency is the fitted concentration of half-maximal effect; % is set by controls: 0 for no effect and ±100 for the full control effect; nearly all actives have a fitted effect of over 50% in size
#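 Fission yeast RE007 carrying one integrated HIV-1 vpr copy, seeded at OD 0.01 in PMG+AL medium with 23 nL pinned compound. Grown 24 h at 30 degrees; viability read by BacTiter-Glo luminescence after 5 min.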
# CHX counter: counter-screen hit for Shiga toxin inhibitors, cycloheximide; cell reporter, cycloheximide protein synthesis inhibition counterscreen; max response, %; 300,000 tested, 12% active; AID 2314; in the data active = max response mostly above about 13%, no sharp cut-off; inactive = mostly below about 14%; note: read at 38.3 µM for the half of the compounds with a filed dose; 0% is about no effect
# * marks the source's active call; other numbers are inactive results; ? = inconclusive; . = no result given; + = active, no number; [ ] = another dose, or the depositor's remark. Unless noted, calls come from the whole dose curve; as a rule, active = well fitted curve in the direction sought with a large enough effect; inconclusive = small, poorly fitted or top-dose-only effect, or another doubt; inactive = no such curve, though single readings can be large; an effect the other way counts as inactive or inconclusive.
SMILES,FBPA Giardia inh,LmPK inhibitor,Shiga toxin inh,TbPYK inhibitor,RE007 growth inh,CHX counter
COCCn1c(C)cc(O)c(C(c2ccccc2F)N2CCN(c3ccccc3)CC2)c1=O (configuration not stated),.,.,.,9%,.,.
CC(C)(C)OC(=O)NC(NC(=O)OCC1c2ccccc2-c2ccccc21)C(=O)O (configuration not stated),-25%,.,-3,.,.,-4
O=C(N/N=C/c1ccsc1)c1c[nH]c2ccccc12,-3%,2%,67*,2%,-3%,47*
Cc1c(Cl)cccc1NC(=O)CSc1nc(=O)n(CCCN2CCOCC2)c2c1CCCC2,.,.,.,5%,-13%,.
CC1(C)[C@H](C(=O)O[C@H](C#N)c2cccc(Oc3ccccc3)c2)[C@@H]1C=C(Br)Br,1%,.,-13,.,.,1
CCOc1cc(/C=C(/C#N)c2nc3ccccc3[nH]2)ccc1OCc1ccc(C(=O)O)o1,.,7%,30,4%,-7%,8
O=C(Nc1nccs1)c1ccc2ccccc2n1,-28%,-5%,120*,-1%,?,45*
Cc1ccc2c(CC(=O)Nc3ccc(S(=O)(=O)Nc4nc(C)cc(C)n4)cc3)coc2c1,.,.,.,-7%,.,.
COCCCN1C(=O)C(CC(=O)NCCN2CCOCC2)CC(C(=O)N(C(C)C)C(C)C)=C1C (configuration not stated),.,.,.,2%,9%,.
CCNc1ncc2nc(C)c(=O)n(Cc3cccc(OC)c3)c2n1,-1%,.,.,3%,.,.
O=C(O)c1cc(=O)c2ccc(Cl)cc2[nH]1,-3%,.,.,.,.,.
Cc1ccc(C)c(NC(=O)NCc2ccccn2)c1,-5%,-5%,-16,1%,3%,-1
COCCNC(=O)C(=O)N/N=C/c1ccccc1C(F)(F)F,1%,3%,12,5%,0%,1
N/C(=N\OC(=O)c1cc(Cl)ccc1Cl)c1ccccn1,-7%,-21%,64*,-4%,-12%,25*
CCOc1cccc(-c2nc3cc(C)ccc3o2)c1,5%,?,63,-3%,0%,31*
CC(=O)c1ccc(N2CCN(C(=O)c3ccc(-c4ccccc4)cc3)CC2)cc1,3%,0%,7,6%,-8%,-5
CCCCNc1nc(N)nc(-c2cc(Cl)ccc2O)n1,1%,1%,79*,-9%,-29%,74*
CCNC(=O)C1(C)CCCN(C(=O)c2ccc3c(c2)C(C)(C)CCC3(C)C)C1 (configuration not stated),.,.,.,-4%,-3%,.
CCOc1ccc(C2C(=O)N(C3CCCCC3)CC(=O)N2Cc2ccccc2OC)cc1OC (configuration not stated),.,.,.,1%,.,.
CC1CCN(S(=O)(=O)c2ccc3c(c2)CCN3C(=O)Nc2ccc(Br)cc2F)CC1,.,.,.,-1%,.,.
Cc1nnc(-c2ccc(N3CCCCCC3)c([N+](=O)[O-])c2)o1,2%,9%,50*,-12%,7%,15*
Cc1ccc(NC(=O)c2ccccc2)cc1,2%,?,109*,0%,-20%,33*
CC(C)CNC(=O)c1cc(-c2ccc3c(c2)OCO3)on1,10%,-3%,74*,-2%,11%,39*
COc1cc(CO)ccc1OCC(=O)Nc1ccc(Br)cc1,1%,-2%,96*,9%,-2%,21*
CCOc1cc(NC(=S)NCCCN2CCOCC2)c(OCC)cc1NC(=O)C1CCCCC1,-2%,-7%,-13,-1%,-4%,-3
SMILES,FBPA Giardia inh,LmPK inhibitor,Shiga toxin inh,TbPYK inhibitor,RE007 growth inh,CHX counter
Cc1cc(/C=N/NC(=O)C(O)(c2ccccc2)c2ccccc2)c(C)n1-c1ccccc1,-17%,1%,4,0%,-4%,7
Cc1ccccc1C(=O)Nc1ccc(OCc2cc(=O)n3cccc(C)c3n2)cc1,.,.,.,5%,.,.
CCOC(=O)/C=C(\C)Sc1cc(O)c2ccccc2c1O,7.1µM*,10µM*,59*,7.1µM*,63µM*,31*
Cc1cccc(CNC(=O)Cc2ccc(NC(=O)N3CCCCc4ccccc43)cc2)c1,.,.,.,1%,.,.
Cc1nc(-c2ccccc2)sc1C(=O)O,-5%,-8%,84*,6%,3%,31*
O=C(NC(=O)c1ccc(Cl)cc1)OC1CCCCC1,-1%,-1%,63*,-2%,47%,48*
O=C(NCc1nc2ccccc2[nH]1)C1=C[C@@H](C2CCCCC2)C[C@@H](OCc2ccc(CO)cc2)O1,-1%,5%,46*,1%,-9%,11
CC1(C)CC(=O)c2cc(N=C/C(C(=O)c3ccccc3)=C(\O)c3ccccc3)c(=O)oc2C1,-14%,3%,185*,-21%,-12%,43*
CCCCN(C)C(=O)C1CCCN(c2ncnc3onc(-c4ccc(F)cc4)c23)C1 (configuration not stated),.,.,.,1%,.,.
CCc1ccc(NC(=O)C2CCCN2S(=O)(=O)c2cccc3nsnc23)cc1 (configuration not stated),.,.,.,1%,.,.
COc1ccc(-c2csc(NCc3ccco3)n2)cc1,-8%,-3%,72*,-7%,?,42*
O=C(NN=C1CCC(=NNC(=O)c2ccccn2)CC1)c1ccccn1,-23%,-7%,51*,-2%,4%,55*
Clc1ccc(/C=N/N2CCN(Cc3ccccc3Cl)CC2)cc1,0%,7%,-4,-2%,?,9
Cc1cc(Nc2ncc(Cl)cc2Cl)n[nH]1,-4%,1%,74,4%,-4%,15*
Cc1ccc(C(=O)COC(=O)CCC(=O)NC2CCCCC2)cc1C,0%,1%,3,0%,-1%,-2
COc1ccc2[nH]c3c(NCCC4=CCCCC4)ncnc3c2c1,2%,1%,125*,3%,-14%,33*
Cc1cccc(C(=O)Nc2ccc(C(=O)c3ccncc3)cc2)c1,.,.,.,-10%,-10%,.
CCOC(=O)c1[nH]c(C)c(CCC(=O)NCc2ccccc2Cl)c1C,.,.,.,2%,.,.
O=C(Nc1nnc(CCc2ccccc2)s1)c1ccccc1,-11%,-5%,46*,1%,?,14*
N#CCSc1nc2ccc(N3CCCCC3)cc2c(=O)n1Cc1ccccc1,-24%,4%,38*,-8%,7%,21*
COc1ccc(CN2CN(S(=O)(=O)c3cccs3)c3nc4ccccc4nc32)cc1,?,10%,80*,6%,8%,48*
COc1ccc(CCNC(=O)CN2C(=O)C(=O)N(C3CCCC3)C2=O)cc1OC,.,.,.,-7%,7%,.
COc1cc(OC)c(NC(=O)Cc2cccs2)cc1Cl,1%,-8%,-13,-19%,5%,2
COc1cc(CNC(=O)c2ccc3oc(C(C)C)nc3c2)cc(OC)c1,-2%,2%,15,-2%,5%,14*
CSCCC(NS(=O)(=O)c1ccc2c(c1)oc(=O)n2C)C(=O)N1CCN(c2cc(Cl)ccc2C)CC1 (configuration not stated),.,.,.,0%,.,.
O=C(CSc1nc2ccccc2s1)Nc1cc(S(=O)(=O)N2CCOCC2)ccc1O,4%,7%,17,?,15%,20*
